Screening data (PubChem)
ULK1 primary = ULK1 kinase inhibitors, primary screen, biochemical, AlphaScreen; AlphaScreen Atg13 phosphorylation by ULK1, luminescence; inhibition, % at 5.96 µM; 30,000 tested, 1.9% active; Serine/threonine-protein kinase ULK1 (Homo sapiens), O75385; in the data active = inhibition above about 43%
Large screens that a line does not name were inactive. This is one part of a sample in which hits are shown more often than they occur.

CC(C)CCC(=O)OC1CCC2C3CCC4=CC(=O)CCC4(C)C3CCC12C (stereo not drawn)	none
COc1ccc(CCN2CCC(=O)CC2)cc1OC	none
O=C1OC(c2ccc(O)c(S(=O)(=O)O)c2)(c2ccc(O)c(S(=O)(=O)O)c2)c2c(Br)c(Br)c(Br)c(Br)c21	ULK1 primary 64
O=C(O)C1(c2ccccc2)CCNCC1 (tested in a mixture with another compound)	none
O.O.O.O=C(O)C1[O][Sb]2[O]C(=O)C([O]2)C(C(=O)O)[O][Sb]2[O]C(=O)C1[O]2.O=C(O)C1[O][Sb]2[O]C(=O)C([O]2)C(C(=O)O)[O][Sb]2[O]C(=O)C1[O]2.[K+].[K+] (stereo not drawn)	none
COc1ccc(Cc2nccc3cc(OC)c(OC)cc23)cc1OC	ULK1 primary 69
Clc1cccc(Cl)c1NC1=NCCO1	none
COc1cc(OC)nc(N2CCNCC2)n1	none
